Test results as given in PubChem BioAssay (EPA / NIEHS).
Some structures have more than one record in an assay (separate samples or runs), and their calls can disagree. Calls of active or inactive are those of the source. How the source made its calls: active means hit-call score of the fitted dose curve at least 0.9, where 1 is the maximum; inactive means score below 0.9.

Test: CCTE_Shafer_MEA_dev_spike_duration_mean: CCTE's Neural Network Formation Assay for Mean Spike Duration, Shafer Lab (AID 2284051);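 on AC50: potency for a decrease in mean network spike duration versus DMSO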
Experimental: CCTE_Shafer_MEA_dev assay is conducted using Axion Biosystems 48 well microelectrode array (MEA) plates and Maestro recording system. Each well of the MEA plate contains a grid of 16 microelectrodes embedded in the culture surface. Electrically active cells, such as neurons, can be cultured over the electrodes, and electrical activity in these cells can be recorded extracellularly. The spontaneous firing of neurons is captured from each electrode on a microsecond timescale providing both temporally and spatially precise data. […] The CCTE_Shafer_MEA_dev assay uses primary cultures of rat cortical neurons. Recordings are made on days post-plating 5, 7, 9 and 12. As these cultures mature over time, neural networks develop functional activity and form cohesive networks in which electrical activity can be highly coordinated. CCTE_Shafer_MEA_dev_spike_duration_mean is 1 of 19 assay components of the CCTE_Shafer_MEA_dev assay. It measures the average duration of network spikes (temporally-clustered groups of action potential firing across multiple electrodes) during a recording in a microelectrode array (MEA) using Axion Biosystems Maestro 768 channel amplifier with the AxIS adaptive spike detector. To collapse across multiple recordings made on days post-plating 5, 7, 9 and 12, the trapezoidal area-under-the-curve of the component is calculated.Data from the assay component CCTE_Shafer_MEA_dev_spike_duration_mean was analyzed into 1 assay endpoint. This assay endpoint, CCTE_Shafer_MEA_dev_spike_duration_mean, was analyzed in the negative analysis fitting direction relative to DMSO as the negative control and baseline of activity. Using a type of functional reporter, gain or loss-of-signal activity can be used to understand electrical activity.
On the day prior to culture, each well was coated thoroughly with 150 uL of 0.05% polyethyleneimine (PEI, Sigma Cat P3143) in 50 mM HEPES (Sigma Cat H7523) at a pH of 8. The plate was incubated at 37C for one hour. PEI was rinsed out with 500 uL of sterile water three times. Plates were stored at 4C until the day of culture. This culture was plated at a seeding density of 1.5 x 10^5 cells/well on a 48-well MEA plate, prepared as described above. Cells were administered via a 25 uL media/laminin ([…]; Sigma Cat L2020-1MG) drop directly onto the microelectrode array, as adding the cells with the laminin results in better attachment than pre-coating with laminin. After 2 hours, an additional 475 uL of cortical media was added and the cells returned to the incubator. Exposure starts at day 0 of plating and is continued over twelve days of network development until the experiment is terminated. Cells are fed with fresh medium on DIV 5 and 9, following the recordings on those days. The entire volume of media in the well is exchanged and any vehicle or compound treatment is renewed. Complete details are found in OP-NHEERL/ISTD/SBB/TJS/2015-03-r0 (available on request, email shafer.tim@epa.gov). Measurement of the electrical activity is non-invasive, and recordings can be made from the same plate over multiple different days of the culture. In cortical neurons, this allows for the measurement of extracellular action potentials over the period during which networks form in the MEA plate.
For CCCc1cc(=O)[nH]c(=S)[nH]1, the AC50 was 20.7 µM (active) and the outcome was “inactive”.
With CC(=O)Oc1ccccc1C(=O)O the outcome was “inactive”.
For FC(F)(F)C(F)(F)C(F)(F)C(F)(F)C(F)(F)C(F)(F)CCI, the outcome was “inactive”.
In the case of C=CCc1ccc(O)c(OC)c1, the outcome is reported as “inactive”.
In the case of O=c1[nH]cc(F)c(=O)[nH]1, the AC50 is reported as 1.52 µM (active).
In the case of OC[C@@H](O)[C@@H](O)[C@H](O)[C@H](O)CO, the outcome is reported as “inactive”.
For C[Si]1(C)O[Si](C)(C)O[Si](C)(C)O[Si](C)(C)O1, the outcome was “inactive”.
In the case of Cc1cc(=O)[nH]c(=S)[nH]1, the outcome is reported as “inactive”.
With CC(C)c1ccc(C(=O)N=C(N)N)cc1S(C)(=O)=O the outcome was “inactive”.
